Data as given in PMC9838217, “Structure of SALL4 zinc finger domain reveals link between AT-rich DNA binding and Okihiro syndrome”.
Positions count from the first letter of the chain named.

Tests used:
[1] = molecular target: T1, SALL4 ZFC4 R900W (HT-SELEX) (Mus musculus, UniProt Q8BX22 870-940, R900W); assay: HT-SELEX; high values mean tight binding; details: protein: recombinant; vector His6-GST; dsDNA, one strand shown
T1 sequence: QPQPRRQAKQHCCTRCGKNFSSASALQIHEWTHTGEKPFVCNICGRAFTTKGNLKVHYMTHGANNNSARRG
In short: (§1)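 Each canonical k-mer's binding signal is its read fraction expressed as fold change over the initial random library. Reads came from MiSeq sequencing, scanned for 6-mers, after up to 6 triplicate cycles in which purified recombinant mouse SALL4 zinc finger cluster 4 (residues 870–940, 1 µg) bound library DNA (1.5 µg first cycle, 200 ng later) in 100 µl of 10 mM Tris–HCl pH 7.5, 50 mM NaCl, poly(dI-dC), DTT for 10 min at room temperature. Complexes were then Ni2+ bead-captured, washed, PCR-amplified and reselected.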

[2] = molecular target: T2, SALL4 ZFC4 G921D (HT-SELEX) (Mus musculus, UniProt Q8BX22 870-940, G921D); assay: HT-SELEX; high values mean tight binding; details: protein: recombinant; vector His6-GST; dsDNA, one strand shown
T2 sequence: T1 sequence with W31R, G52D
In short: as §1

GAAGTA
binding signal [1]: 1.6 ± 0.0945 fold-change vs cycle 0
binding signal [2]: 1.43 ± 0.121 fold-change vs cycle 0

GGCACC
binding signal [1]: 0.163 ± 0.0146 fold-change vs cycle 0
binding signal [2]: 0.28 ± 0.0664 fold-change vs cycle 0

AGCGCC
binding signal [1]: 0.0655 ± 0.00477 fold-change vs cycle 0
binding signal [2]: 0.179 ± 0.0733 fold-change vs cycle 0

ACGCGC
binding signal [1]: 0.0585 ± 0.00894 fold-change vs cycle 0
binding signal [2]: 0.159 ± 0.07 fold-change vs cycle 0

CCTGGC
binding signal [1]: 0.162 ± 0.00687 fold-change vs cycle 0
binding signal [2]: 0.281 ± 0.075 fold-change vs cycle 0

ACTGCG
binding signal [1]: 0.289 ± 0.0171 fold-change vs cycle 0
binding signal [2]: 0.407 ± 0.0604 fold-change vs cycle 0

ATGATG
binding signal [1]: 1.51 ± 0.0621 fold-change vs cycle 0
binding signal [2]: 1.43 ± 0.0931 fold-change vs cycle 0

GTGCAC
binding signal [1]: 0.313 ± 0.0179 fold-change vs cycle 0
binding signal [2]: 0.456 ± 0.0786 fold-change vs cycle 0

CGGGGC
binding signal [1]: 0.0617 ± 0.00701 fold-change vs cycle 0
binding signal [2]: 0.163 ± 0.0639 fold-change vs cycle 0

CGCCAA
binding signal [1]: 0.185 ± 0.0197 fold-change vs cycle 0
binding signal [2]: 0.316 ± 0.0834 fold-change vs cycle 0

CGCACC
binding signal [1]: 0.132 ± 0.00899 fold-change vs cycle 0
binding signal [2]: 0.24 ± 0.0749 fold-change vs cycle 0

GCGCGC
binding signal [1]: 0.0165 ± 0.00409 fold-change vs cycle 0
binding signal [2]: 0.0747 ± 0.0529 fold-change vs cycle 0

CCACGC
binding signal [1]: 0.141 ± 0.0119 fold-change vs cycle 0
binding signal [2]: 0.248 ± 0.0561 fold-change vs cycle 0

AGCGGC
binding signal [1]: 0.0644 ± 0.00817 fold-change vs cycle 0
binding signal [2]: 0.177 ± 0.0591 fold-change vs cycle 0

AGCCGG
binding signal [1]: 0.121 ± 0.00957 fold-change vs cycle 0
binding signal [2]: 0.244 ± 0.0663 fold-change vs cycle 0

CGACCC
binding signal [1]: 0.172 ± 0.00839 fold-change vs cycle 0
binding signal [2]: 0.317 ± 0.0852 fold-change vs cycle 0

AGGGCC
binding signal [1]: 0.158 ± 0.0102 fold-change vs cycle 0
binding signal [2]: 0.28 ± 0.0679 fold-change vs cycle 0

GCGCTA
binding signal [1]: 0.156 ± 0.0119 fold-change vs cycle 0
binding signal [2]: 0.291 ± 0.093 fold-change vs cycle 0

CACCCG
binding signal [1]: 0.244 ± 0.0244 fold-change vs cycle 0
binding signal [2]: 0.342 ± 0.0506 fold-change vs cycle 0

CCCAGG
binding signal [1]: 0.297 ± 0.008 fold-change vs cycle 0
binding signal [2]: 0.401 ± 0.05 fold-change vs cycle 0

GCACCC
binding signal [1]: 0.1961 ± 0.000728 fold-change vs cycle 0
binding signal [2]: 0.322 ± 0.0644 fold-change vs cycle 0

CGCAGA
binding signal [1]: 0.265 ± 0.0309 fold-change vs cycle 0
binding signal [2]: 0.379 ± 0.0778 fold-change vs cycle 0

CCAGGG
binding signal [1]: 0.305 ± 0.0286 fold-change vs cycle 0
binding signal [2]: 0.408 ± 0.0718 fold-change vs cycle 0

GCTGCC
binding signal [1]: 0.109 ± 0.0113 fold-change vs cycle 0
binding signal [2]: 0.217 ± 0.0947 fold-change vs cycle 0

ACAGCG
binding signal [1]: 0.265 ± 0.00461 fold-change vs cycle 0
binding signal [2]: 0.381 ± 0.0624 fold-change vs cycle 0

GGTATA
binding signal [1]: 1.34 ± 0.0665 fold-change vs cycle 0
binding signal [2]: 1.3 ± 0.0853 fold-change vs cycle 0

GCTGGA
binding signal [1]: 0.37 ± 0.0454 fold-change vs cycle 0
binding signal [2]: 0.484 ± 0.0925 fold-change vs cycle 0

AGCTCG
binding signal [1]: 0.347 ± 0.0155 fold-change vs cycle 0
binding signal [2]: 0.487 ± 0.0527 fold-change vs cycle 0

CGCGCA
binding signal [1]: 0.0534 ± 0.00681 fold-change vs cycle 0
binding signal [2]: 0.139 ± 0.0597 fold-change vs cycle 0

GCCGTA
binding signal [1]: 0.228 ± 0.00567 fold-change vs cycle 0
binding signal [2]: 0.345 ± 0.066 fold-change vs cycle 0

CCGCCA
binding signal [1]: 0.105 ± 0.00392 fold-change vs cycle 0
binding signal [2]: 0.218 ± 0.0543 fold-change vs cycle 0

GTGCGA
binding signal [1]: 0.265 ± 0.00784 fold-change vs cycle 0
binding signal [2]: 0.4 ± 0.0639 fold-change vs cycle 0

CGGCTA
binding signal [1]: 0.246 ± 0.00516 fold-change vs cycle 0
binding signal [2]: 0.375 ± 0.0584 fold-change vs cycle 0

CGGACG
binding signal [1]: 0.164 ± 0.00531 fold-change vs cycle 0
binding signal [2]: 0.264 ± 0.055 fold-change vs cycle 0

AGGCCC
binding signal [1]: 0.169 ± 0.00192 fold-change vs cycle 0
binding signal [2]: 0.296 ± 0.0789 fold-change vs cycle 0

CCCACG
binding signal [1]: 0.214 ± 0.0117 fold-change vs cycle 0
binding signal [2]: 0.319 ± 0.0528 fold-change vs cycle 0

ACCGCT
binding signal [1]: 0.31 ± 0.02 fold-change vs cycle 0
binding signal [2]: 0.44 ± 0.0953 fold-change vs cycle 0

CGTGCC
binding signal [1]: 0.121 ± 0.0106 fold-change vs cycle 0
binding signal [2]: 0.246 ± 0.0768 fold-change vs cycle 0

AGCGCA
binding signal [1]: 0.18 ± 0.00997 fold-change vs cycle 0
binding signal [2]: 0.305 ± 0.097 fold-change vs cycle 0

CACGCA
binding signal [1]: 0.282 ± 0.00613 fold-change vs cycle 0
binding signal [2]: 0.422 ± 0.056 fold-change vs cycle 0

AGTGCG
binding signal [1]: 0.276 ± 0.0168 fold-change vs cycle 0
binding signal [2]: 0.407 ± 0.068 fold-change vs cycle 0

CGCGAG
binding signal [1]: 0.135 ± 0.0168 fold-change vs cycle 0
binding signal [2]: 0.231 ± 0.0693 fold-change vs cycle 0

CGGACC
binding signal [1]: 0.198 ± 0.0105 fold-change vs cycle 0
binding signal [2]: 0.315 ± 0.0637 fold-change vs cycle 0

GCCGGC
binding signal [1]: 0.0318 ± 0.0022 fold-change vs cycle 0
binding signal [2]: 0.112 ± 0.0697 fold-change vs cycle 0

AGCGTC
binding signal [1]: 0.301 ± 0.0204 fold-change vs cycle 0
binding signal [2]: 0.444 ± 0.0717 fold-change vs cycle 0

CGTCCC
binding signal [1]: 0.238 ± 0.0171 fold-change vs cycle 0
binding signal [2]: 0.351 ± 0.0721 fold-change vs cycle 0

GCCGAC
binding signal [1]: 0.0865 ± 0.0114 fold-change vs cycle 0
binding signal [2]: 0.204 ± 0.0612 fold-change vs cycle 0

ACCGCG
binding signal [1]: 0.099 ± 0.00138 fold-change vs cycle 0
binding signal [2]: 0.205 ± 0.0665 fold-change vs cycle 0

GGCGCA
binding signal [1]: 0.0622 ± 0.0107 fold-change vs cycle 0
binding signal [2]: 0.16 ± 0.0742 fold-change vs cycle 0

GTCCGA
binding signal [1]: 0.371 ± 0.00646 fold-change vs cycle 0
binding signal [2]: 0.506 ± 0.055 fold-change vs cycle 0

GGCCCC
binding signal [1]: 0.0767 ± 0.0129 fold-change vs cycle 0
binding signal [2]: 0.183 ± 0.0665 fold-change vs cycle 0

CTGCGC
binding signal [1]: 0.08 ± 0.0196 fold-change vs cycle 0
binding signal [2]: 0.173 ± 0.0775 fold-change vs cycle 0

GGCGTA
binding signal [1]: 0.242 ± 0.0221 fold-change vs cycle 0
binding signal [2]: 0.377 ± 0.0541 fold-change vs cycle 0

CAGCGA
binding signal [1]: 0.275 ± 0.0083 fold-change vs cycle 0
binding signal [2]: 0.404 ± 0.0764 fold-change vs cycle 0

CAGCCG
binding signal [1]: 0.115 ± 0.00217 fold-change vs cycle 0
binding signal [2]: 0.229 ± 0.0654 fold-change vs cycle 0

ATGGGC
binding signal [1]: 0.3096 ± 0.00283 fold-change vs cycle 0
binding signal [2]: 0.446 ± 0.0581 fold-change vs cycle 0

ATCGCC
binding signal [1]: 0.24 ± 0.00657 fold-change vs cycle 0
binding signal [2]: 0.401 ± 0.088 fold-change vs cycle 0

CCGTCG
binding signal [1]: 0.147 ± 0.00952 fold-change vs cycle 0
binding signal [2]: 0.245 ± 0.0616 fold-change vs cycle 0

GCCCTA
binding signal [1]: 0.353 ± 0.0173 fold-change vs cycle 0
binding signal [2]: 0.496 ± 0.0842 fold-change vs cycle 0

ACGCGA
binding signal [1]: 0.245 ± 0.0174 fold-change vs cycle 0
binding signal [2]: 0.365 ± 0.0478 fold-change vs cycle 0

ATGCCG
binding signal [1]: 0.222 ± 0.0038 fold-change vs cycle 0
binding signal [2]: 0.36 ± 0.0731 fold-change vs cycle 0

CCCCCC
binding signal [1]: 0.217 ± 0.0203 fold-change vs cycle 0
binding signal [2]: 0.314 ± 0.0628 fold-change vs cycle 0

ATGGCG
binding signal [1]: 0.236 ± 0.0151 fold-change vs cycle 0
binding signal [2]: 0.371 ± 0.0568 fold-change vs cycle 0

CCGGGC
binding signal [1]: 0.0594 ± 0.00905 fold-change vs cycle 0
binding signal [2]: 0.152 ± 0.0608 fold-change vs cycle 0

GACGAC
binding signal [1]: 0.342 ± 0.0283 fold-change vs cycle 0
binding signal [2]: 0.474 ± 0.0702 fold-change vs cycle 0

CCAGCG
binding signal [1]: 0.131 ± 0.0133 fold-change vs cycle 0
binding signal [2]: 0.245 ± 0.0689 fold-change vs cycle 0

ACTGGC
binding signal [1]: 0.318 ± 0.0103 fold-change vs cycle 0
binding signal [2]: 0.448 ± 0.0505 fold-change vs cycle 0

AGCCGC
binding signal [1]: 0.0699 ± 0.00939 fold-change vs cycle 0
binding signal [2]: 0.174 ± 0.0601 fold-change vs cycle 0

ACCCGG
binding signal [1]: 0.233 ± 0.025 fold-change vs cycle 0
binding signal [2]: 0.341 ± 0.0691 fold-change vs cycle 0

CGGCCG
binding signal [1]: 0.0289 ± 0.00511 fold-change vs cycle 0
binding signal [2]: 0.105 ± 0.0554 fold-change vs cycle 0

ACCGCC
binding signal [1]: 0.117 ± 0.0115 fold-change vs cycle 0
binding signal [2]: 0.235 ± 0.0718 fold-change vs cycle 0

CGGGGA
binding signal [1]: 0.231 ± 0.0209 fold-change vs cycle 0
binding signal [2]: 0.347 ± 0.093 fold-change vs cycle 0

CCGAGG
binding signal [1]: 0.251 ± 0.0139 fold-change vs cycle 0
binding signal [2]: 0.375 ± 0.0741 fold-change vs cycle 0

AACGGC
binding signal [1]: 0.225 ± 0.0115 fold-change vs cycle 0
binding signal [2]: 0.356 ± 0.0593 fold-change vs cycle 0

ATTCTC
binding signal [1]: 1.55 ± 0.0853 fold-change vs cycle 0
binding signal [2]: 1.41 ± 0.126 fold-change vs cycle 0

GACGCA
binding signal [1]: 0.263 ± 0.0079 fold-change vs cycle 0
binding signal [2]: 0.386 ± 0.0647 fold-change vs cycle 0

CCTCCG
binding signal [1]: 0.252 ± 0.0142 fold-change vs cycle 0
binding signal [2]: 0.367 ± 0.0686 fold-change vs cycle 0

CGGGAC
binding signal [1]: 0.202 ± 0.00689 fold-change vs cycle 0
binding signal [2]: 0.33 ± 0.0639 fold-change vs cycle 0

GCCCGC
binding signal [1]: 0.0368 ± 0.00404 fold-change vs cycle 0
binding signal [2]: 0.115 ± 0.0587 fold-change vs cycle 0
